Type in all cases: functional
The target in experiment [1] is Solute carrier family 2, facilitated glucose transporter member 1 (Homo sapiens) (UniProt P11166). In words: ST_JUDE_LEISH: Cytotoxicity at 2uM final concentration against transgenic Leishmania Mexicana promastigotes LmGLUT1 that are glucose transport deficient and complemented with the human glucose transporter GLUT1. Activity is measured by DNA content using SYBR green in vitro.

Experiment [2] deals with Hexose transporter 1 (Plasmodium falciparum) (UniProt O97467). In words: ST_JUDE_LEISH: Cytotoxicity at 2uM final concentration against transgenic Leishmania Mexicana promastigotes LmPfHT that are glucose transport deficient and complemented with the Plasmodium falciparum hexose transporter. Activity is measured by DNA content using SYBR green in vitro.
Experiment [3] has as its target Glucose transporter (Leishmania mexicana) (UniProt O61059). Nature of the experiment: ST_JUDE_LEISH: Cytotoxicity at 2uM final concentration against transgenic Leishmania Mexicana promastigotes LmGT2 that are glucose transport deficient and complemented with the L. Mexicana glucose transporter 2. Activity is measured by DNA content using SYBR green in vitro.

Chain of Solute carrier family 2, facilitated glucose transporter member 1 (Homo sapiens) (P11166 whole entry): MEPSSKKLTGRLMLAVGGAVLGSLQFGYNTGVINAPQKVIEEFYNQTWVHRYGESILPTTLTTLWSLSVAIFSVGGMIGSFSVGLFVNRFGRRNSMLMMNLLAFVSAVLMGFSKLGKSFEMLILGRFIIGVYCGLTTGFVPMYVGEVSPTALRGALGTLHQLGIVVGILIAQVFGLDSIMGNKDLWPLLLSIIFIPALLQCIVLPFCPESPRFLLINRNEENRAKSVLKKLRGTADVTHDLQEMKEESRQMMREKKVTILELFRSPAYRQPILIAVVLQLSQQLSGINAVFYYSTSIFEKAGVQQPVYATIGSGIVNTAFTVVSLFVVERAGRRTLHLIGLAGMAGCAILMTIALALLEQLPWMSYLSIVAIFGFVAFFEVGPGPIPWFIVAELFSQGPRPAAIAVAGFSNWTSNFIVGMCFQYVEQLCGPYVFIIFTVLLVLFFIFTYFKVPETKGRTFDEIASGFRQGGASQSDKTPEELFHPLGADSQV

With `Cc1sc(C)c(C(F)(F)F)c1CNCCCNc1cc(=O)c2ccccc2[nH]1`, the inhibition was found to be 4.01% in experiment [1], 4.67% in experiment [2] and 4.27% in experiment [3].
Consider `CC1(C)N=C(N)N=C(Nc2ccc(Cl)cc2)N1`, for which the inhibition turned out to be 14.5% in experiment [1], 14.3% in experiment [2] and 11.4% in experiment [3].
Consider `Cc1cccc2nc(-c3ccc(-c4ccc(CNCc5cccc(N)c5)cc4)cc3)[nH]c12`, for which the inhibition turned out to be 24.1% in experiment [1], 30.9% in experiment [2] and 14.9% in experiment [3].
With `N=C(/N=C(/NCCCCCCN/C(=N/C(=N)NCc1ccc(Cl)c(Cl)c1)N1CCCCC1)N1CCCCC1)NCc1ccc(Cl)c(Cl)c1`, the inhibition in experiment [1] came to 8.42%; in experiment [2], 9.68%; in experiment [3], 8.06%.
As to `Cc1ccccc1Nc1nc(NCCc2ccccc2)nc2ccccc12`, the inhibition in experiment [1] was found to be 49.2%; in experiment [2], 37.4%; in experiment [3], 18.3%.
For `CCCCCCNC(=O)C(N)CCCC(N)C(=O)NCCCCCC` (stereo not given) the same measures were 6.05%, 5.65% and 5.23%.
Turning to `O=[N+]([O-])c1ccc(C2=NN(S(=O)(=O)c3c(Cl)cc(Cl)cc3Cl)CCCC2)cc1`, the inhibition in experiment [1] was 0.34%; in experiment [2] it was 0.56%; in experiment [3] it was -0.34%.
With `Cc1ccccc1C1CCN(C2CCC(NC(=O)c3cc4cc(Cl)ccc4o3)CC2)CC1` (stereo not given), the inhibition in experiment [1] worked out at 1.84%; in experiment [2], 1.17%; in experiment [3] it was 3.04%.
The matching figures for `CCC(C)c1ccc(NC(=O)Nc2ccc(Cn3ncc(N4CCCNCC4)c(Cl)c3=O)cc2)cc1` (stereo not given): 3.78%, 4.71% and -0.01%.
As for `O=S(=O)(c1cccc(Cl)c1F)N(CCC(O)(C(F)(F)F)C(F)(F)F)Cc1cccc(O)c1`, the inhibition in experiment [1] is 5.8%; in experiment [2], -1.78%; in experiment [3], -0.05%.
As for `COc1ccc(/C=C/C(=O)Nc2ccc(-c3ccncc3)cc2)cc1CCCN(C)C`, the figures for the inhibition in experiment [1], in experiment [2] and in experiment [3] were 6.87%, 5.55% and 6.94%, respectively.
For the compound `Cc1nc(SCC(=O)N2CCCC2=O)c2c(C)c(C)sc2n1`, the inhibition in experiment [1] turned out to be 8.94%; in experiment [2], 8.95%; in experiment [3] it was 6.78%.
Take `Cc1cc(N2CCCC2)nc(Nc2ccc(NC(=O)C(C)C)cc2)n1`: the inhibition in experiment [1] is 5.62%; in experiment [2] it was 2.73%; in experiment [3] it was -6.48%.
As to `O=C(Nc1ccc(F)cc1)c1nc2ccccc2nc1Cl`, the inhibition in experiment [1] is 4.1%; in experiment [2], 3.68%; in experiment [3], 4.22%.
The matching figures for `Cc1cc(NS(=O)(=O)c2cccc(C(C)N3CCC(N4CCCC4)CC3)c2)ccc1C(C)C` (stereo not given): 6.44%, 5.82% and 1.55%.
For `CCN(CC)CCN(Cc1ccc(-c2ccc(C(F)(F)F)cc2)cc1)C(=O)Cn1c(CCc2c(F)cc(F)cc2F)nc(=O)c2ccccc21`, the inhibition in experiment [1] is -0.61%; in experiment [2], 0.48%; in experiment [3], 0.56%.
The matching figures for `O=C(Nc1ccc(-c2cccc(-c3nc4ccccc4[nH]3)c2)cc1)c1cnn2cccnc12`: 7.76%, 2.12% and -0.16%.
On to `NCc1cccc(-c2ccccc2CNC2CCN(Cc3ccccc3)CC2)c1`, for which the inhibition in experiment [1] turned out to be 6%; in experiment [2], 5.52%; in experiment [3] it was 6.92%.
In the case of `COc1cccc(C2CCCN(CCCCNC(=O)c3ccc(NC(=O)c4ccc(Cl)cc4)cc3)C2)c1` (stereo not given), the inhibition is 2.97% in experiment [1], 4.25% in experiment [2] and 3.02% in experiment [3].
Consider `COc1ccc(-c2nc(NC(=O)Cc3ccc(OC)c(OC)c3)sc2C)cc1`, for which the inhibition amounted to 1.75% in experiment [1], 3.07% in experiment [2] and 1.83% in experiment [3].
As to `O=[N+]([O-])c1cccc(CNCC2CCN(Cc3ccc(Cl)c(Cl)c3)CC2)c1`, the inhibition came to 18.2% in experiment [1], 9.74% in experiment [2] and 12.9% in experiment [3].
The matching figures for `C=C[C@]1(C)C[C@@H](OC(=O)NC(=O)CCCS(=O)(=O)c2nnc(C)s2)[C@]2(C)[C@H](C)CC[C@]3(CCC(=O)[C@H]32)[C@@H](C)[C@@H]1O`: 11.1%, 11.3% and 6.8%.
As to `CC(=O)Nc1ccc(Nc2cc(C)nc(Nc3ccc(NC(C)=O)cc3)n2)cc1`, the inhibition in experiment [1] is 2.12%; in experiment [2], 5.08%; in experiment [3] it was 2.71%.
Consider `Cc1cccc2sc(N(CCCn3ccnc3)C(=O)C=Cc3cccs3)nc12`, for which the inhibition was found to be 12.6% in experiment [1], 12.7% in experiment [2] and 6.56% in experiment [3].
For the compound `CN(C)c1ccc(-c2ccc(C(=O)NC3CCN(Cc4ccccc4)CC3)s2)cc1`, the inhibition in experiment [1] amounted to 1.65%; in experiment [2], 0.56%; in experiment [3], 1.83%.
Take `O=C(Nc1cccc(-c2ccc(-c3nc4cc(F)ccc4[nH]3)s2)c1)c1cccnc1`: the inhibition is 5.68% in experiment [1], 4.85% in experiment [2] and 3.13% in experiment [3].
Take `O=C(Cc1ccccc1)NC(CCN1CCC(N(C2CC2)S(=O)(=O)c2cccc(C(F)(F)F)c2)CC1)c1ccc(Cl)c(Cl)c1` (stereo not given): the values for the inhibition in experiment [1], in experiment [2] and in experiment [3] were 5.55%, 3.86% and 3.73%, respectively.
The matching figures for `CCOC(=O)c1ccc(NC(=O)Nc2ccc(-c3cccc(-c4nc5ccccc5[nH]4)c3)cc2)cc1`: 6.03%, 4.66% and 1.68%.
As to `CCCCCCN1CCC(NCc2cccc([N+](=O)[O-])c2)CC1`, the results for the inhibition in experiment [1], in experiment [2] and in experiment [3] were 3.72%, 5.68% and 4.96%, respectively.
With `O=C(NC(CCCN1CCC(c2ccccc2)CC1)c1ccc(Cl)c(Cl)c1)c1cc(C(F)(F)F)cc(C(F)(F)F)c1` (stereo not given), the inhibition was determined as 2.06% in experiment [1], 1.99% in experiment [2] and 1.89% in experiment [3].
`CC(C)(C)C(=O)Nc1ccc(C(=O)Nc2cccc(-c3nc4ccccc4[nH]3)c2)cc1`: the inhibition in experiment [1] was 1.87%; in experiment [2], 0.85%; in experiment [3], -0.79%.
Regarding `O=C(NCC1Cc2cc(Oc3ccccc3)ccc2O1)c1ccc([N+](=O)[O-])o1` (stereo not given), the inhibition was 7.98% in experiment [1], 10.4% in experiment [2] and 3.24% in experiment [3].
Turning to `O=C(Nc1ccccc1O)C1CCN(c2ncnc3cc(-c4ccc(F)cc4)sc23)CC1`, the inhibition in experiment [1] is 1.73%; in experiment [2], 2.48%; in experiment [3], -2.46%.
For `Cc1cc(C)c(NC(=O)N2CCCN(CCCCCNC(=O)/C=C/c3ccc(Cl)c(Cl)c3)CC2)c(C)c1` the same measures were 3.44%, 2.95% and 2.56%.
For `CCc1cn2c3c(cc(C(=O)N[C@@H](Cc4ccccc4)[C@H](O)CNC4CCCCC4)cc13)N(CC)S(=O)(=O)CC2` the same measures were -0.63%, 0.33% and -3.68%.

As usually defined, the inhibition is the change of the read-out against control, counted positive when it falls.
